Compound activity: PubChem BioAssay, National Center for Advancing Translational Sciences (NCATS)
Pf growth 96h: Primary qHTS for delayed death inhibitors of the malarial parasite plastid, 96 hour incubation. P. falciparum luciferase reporter growth, 96 h. Potency, µM (doses to about 28.7 µM), without a hit: at the highest dose activity change, negative = inhibition, most hits filed as inhibitors. 6.9% of 320,000 active; also: % is scaled to controls: 0 for no effect and ±100 for the full control effect
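Cell-based qHTS: luciferase-tagged P. falciparum in erythrocytes (2% hematocrit, 0.05% parasitemia final) incubated with compounds for 96 hours, 37 C, 5% CO2; luciferase detection reagent then added and luminescence measured.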
AMA1 RON2 block: qHTS for Inhibitors of AMA1-RON; Towards Development of Antimalarial Drug Lead: Primary Screen; AlphaScreen AMA1-biotinylated RON2 peptide binding; Plasmodium falciparum AMA1 (3D7) - RON2 peptide interaction; 0.2% of 360,000 active; Potency, µM (highest dose often 58.2 µM), for inactives: top-dose activity change, negative = inhibition, hits mostly inhibitors;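 also: 0% = vehicle wells and -100% = peptide control; nearly all actives have a fitted effect of over 45% in size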
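AMA1 (3D7) with his tag at 25 nM final met compounds first, then biotinylated RON2 peptide at 25 nM; detection used donor plus acceptor beads, 10 µg/mL apiece, read by AlphaScreen after 30 min at room temperature.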
HCV inhibitor: qHTS Assay for Inhibitors of Hepatitis C Virus (HCV). Huh7.5.1 HCVcc-Cre infection, luciferase reporter, 44 h. Potency, µM (highest dose often 41.8 µM), without a hit: at the highest dose activity change, negative = inhibition, usual class: inhibitors. 3.4% of 340,000 active. AID 651820, 2012; also: % is scaled to controls: 0 for no effect and ±100 for the full control effect
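Luciferase read-out (15 sec integration) after a 15 min room-temperature substrate step quantifies HCVcc-Cre infection. Cells, 1,000 per well, had compound added 4 h post-plating, then virus at ~0.5 moi, and were cultured 44 h.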
SARS PLP yeast: qHTS of Yeast-based Assay for SARS-CoV PLP | S. cerevisiae expressing SARS-CoV PLpro, growth rescue | Potency, µM (top dose mostly 32.9 µM), for inactives: at the highest dose activity, positive = growth rescue, actives largely listed as activators | 0.19% of 330,000 active | AID 485353, 2010; calls by dose curve; also: 0% is about no effect; nearly all actives have a fitted effect of over 55% in size
Pf growth 48h: Primary qHTS for delayed death inhibitors of the malarial parasite plastid, 48 hour incubation; Potency, µM (titrated, usually from 28.7 µM), for inactives: at the highest dose activity change, negative = inhibition, hits mostly inhibitors; AID 504832, 2011; P. falciparum luciferase growth in erythrocytes, 48 h; 5.9% of 310,000 active; also: % is scaled to controls: 0 for no effect and ±100 for the full control effect
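A one-generation exposure of luciferase-tagged malaria parasites in RPMI 1640/Albumax erythrocyte culture, 37 C and 5% CO2. Inhibition is inferred from decreased luminescence after adding detection reagent.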
NS1 inh: qHTS Assay for Inhibitors of Influenza NS1 Protein Function | 0.4% of 270,000 active | Potency, µM (titrated, usually from 46.1 µM), for the others: top-dose activity, positive = more growth; calls by dose curve; also: actives are rising curves; nearly all actives have a fitted effect of over 50% in size
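S. cerevisiae expressing influenza A NS1, grown in glucose, washed, then diluted 1:100 into pH 6.0 -URA galactose medium with 23 nl compound. Growth recovery read as OD600; NS1-free strain serves as control.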
Numbers without * were called inactive; ? = inconclusive; nt = no result given; [ ] = remark or other dose. Only some compounds are listed: those with a hit (about 12% of all), similar ones and a draw of the others. Unless noted, calls follow the shape of the dose curve; as a rule, active = well fitted curve in the direction sought with a large enough effect; inconclusive = small, poorly fitted or top-dose-only effect, or another doubt; inactive = no such curve, though single readings can be large; an effect the other way counts as inactive or inconclusive. Potency is read from the fitted curve at half-maximal effect.

SMILES	Pf growth 96h	AMA1 RON2 block	HCV inhibitor	SARS PLP yeast	Pf growth 48h	NS1 inh
O=C(CCN1N=C(c2ccccc2)CCC1=O)NCC1COc2ccccc2O1 (stereo unspecified)	-22%	-5%	-9%	1%	-5%	-1%
CSc1ccc(CN(C)C(=O)CCNS(=O)(=O)c2ccc(C)c(C)c2)cc1	?	-5%	-27%	2%	3.7µM*	nt
O=C(Nc1c(-c2ccc3c(c2)OCO3)[nH][nH]c1=O)c1cccc(C(F)(F)F)c1	nt	11%	nt	nt	nt	nt
Cc1onc(-c2ccccc2Cl)c1C(=O)Oc1cccc2cccnc12	24%	108%	-4%	-3%	?	nt
Cc1nnc(Sc2cc(NCCCO)c([N+](=O)[O-])c3nonc23)s1	?	1%	10µM*	3%	0%	-7%
COC(=O)c1ccc(NC(=O)CSC2=NC(=O)C(c3ccccc3)C(=O)N2)cc1 (stereo unspecified)	-4%	6%	2%	5%	-9%	-40%
CCOC(=O)c1[nH]c(C)c(C(=O)Nc2cc(Cl)ccc2C)c1C	3%	-2%	1.3µM*	6%	16%	-1%
Cc1ccc(CSCCNS(=O)(=O)c2ccccc2)cc1	1.5µM*	-5%	-17%	4%	2%	-11%
CCN(CC)C(=O)CN(c1cc2c(cc1OC)oc1ccccc12)S(=O)(=O)c1ccc(C)cc1	nt	-14%	?	0%	12µM*	28%
Cc1cccc(N2CCN(C(=O)C3CCN(c4ncnc5c4nc4n5CCCCC4)CC3)CC2)c1C	?	-3%	7.1µM*	-3%	-11%	12%
Cc1cc(C(=O)CN2C(=O)C(=O)N(C3CCCC3)C2=O)c(C)n1CCc1ccc(F)cc1	-16%	12%	-24%	-7%	?	nt
CC(=O)c1cccc(N2C(=O)CC(N3CCN(S(=O)(=O)c4ccc(Cl)cc4)CC3)C2=O)c1 (stereo unspecified)	23%	5%	-2%	-4%	1%	nt
[O-][N+](=C(c1ccccc1)c1ccccc1)c1ccccc1	nt	0%	12%	nt	nt	nt
CC(C)C(C)(C#N)NC(=O)CSc1nc2scc(-c3ccc(F)cc3)c2c(=O)n1Cc1ccccc1 (stereo unspecified)	4.7µM*	15%	-17%	29%	9.3µM*	?
Cn1cc([C@@H]2C[C@H]3CN(Cc4cccc(Cl)c4)C(=O)[C@]34CCCN24)c(-c2ccccc2)n1	2.9µM*	7%	10µM*	-2%	40%	4%
COc1cccc(CNC(=O)CC2C(=O)NCCN2Cc2ccoc2)c1OC (stereo unspecified)	12µM*	31%	-1%	0%	?	1%
Cc1ccc(C(=O)NCCCN2CCOCC2)c(C)c1	-22%	10%	19%	-2%	19%	5%
COc1ccc(C2c3[nH]c4ccccc4c3C[C@H]3C(=O)N(c4ccccc4C(=O)NCCN4CCOCC4)C(=O)N23)cc1 (stereo partly specified)	?	-10%	-15%	3%	13µM*	-6%
Cc1ccc(N(CC(O)CN2CCCCC2)S(=O)(=O)c2ccc(C)cc2)cc1 (stereo unspecified)	?	-9%	8%	-3%	-5%	?
CN(CC(=O)NCCN1CCN(Cc2ccccc2)CC1)S(=O)(=O)c1cccc2nsnc12	1%	2%	-22%	1%	?	1%
CC(=O)N1c2ccc(S(=O)(=O)N3CCCC3)cc2CC1C(=O)Nc1cc(C)cc(C)c1 (stereo unspecified)	?	-1%	?	4%	?	6%
COC(=O)c1ccc(CSc2nc3ccccc3c(=O)n2-c2ccc(OC)c(OC)c2)o1	nt	-13%	10µM*	-10%	8.3µM*	8%
Cc1ccnc(Nc2nc(-c3c(C)nc4sccn34)cs2)c1	?	23%	13µM*	-19%	3.3µM*	-52%
COc1ccc(-c2nc3n(n2)C(c2cccnc2)C(C(N)=O)=C(C)N3)cc1 (stereo unspecified)	12µM*	-2%	20%	4%	-10%	2%
CC(=O)c1sc(NC(=O)CCS(=O)(=O)c2ccccc2)nc1C	-1%	17%	13µM*	-7%	2%	4%
SMILES	Pf growth 96h	AMA1 RON2 block	HCV inhibitor	SARS PLP yeast	Pf growth 48h	NS1 inh
CCOC(=O)C(NC(=O)CC)(Nc1nc2c(s1)CCCC2)C(F)(F)F (stereo unspecified)	?	0%	-5%	27%	?	-4%
O=C(COc1ccc(-c2nnc(N3CCCCC3)c3ccccc23)cc1)N1CCCCC1	8.3µM*	0%	2%	-1%	12µM*	-19%
Cc1cc(C)c(S(=O)(=O)NCc2cccnc2)c(C)c1	217%	-4%	8%	-2%	0%	-1%
CCCCCCN1C=CC=C/C1=C\C=C(C#N)C#N	-4%	-17%	-51%	0%	-18%	-5%
N#CC[C@H](Cc1ccccc1)N1CCN(CCc2ccccc2)CCC1=O	3.7µM*	-3%	21%	-8%	-45%	14%
Cc1ccc(C(=O)N/C(=C/c2ccco2)C(=O)NCCc2c[nH]c3ccccc23)cc1	28%	0%[2.32 µM]	-13%	12%	?	-2%
O=C(O)c1ccccc1C(=O)Nc1ccc(Br)c2cccnc12	?	-19%	-6%	0%	15%	?
COc1ccccc1NS(=O)(=O)c1ccc(C)c(NC(=O)c2c(C)noc2C)c1	-23%	-3%	11%	6%	-28%	nt
COC(=O)C1C2CC(=O)C(C2)C1C(=O)OC (stereo unspecified)	nt	4%	0%	nt	nt	nt
Cc1cc(C)cc(NC(=S)N2CCN(S(=O)(=O)c3ccccc3)CC2)c1	3.7µM*	-3%	?	3%	?	12%
COc1cc(CC(=O)N2CCN(C(=O)C3CCCO3)CC2)cc(OC)c1OC (stereo unspecified)	nt	-9%	8%	9%	nt	nt
O=C(C[n+]1cccc(C(=O)Nc2ccccc2)c1)c1ccc(Cl)cc1	nt	0%	nt	nt	nt	nt
CCOC(=O)C1CCN(C(=O)Cn2nc(CC)n3cccc3c2=O)CC1	?	-7%	5%	2%	4%	0%
CN(c1ccc(Br)cc1)S(=O)(=O)c1ccc2[nH]cc(C(=O)NCCN3CCOCC3)c(=O)c2c1	?	18%	-3%	-1%	?	8%
CCCc1cc(C(=O)Nc2ccc(C(=O)c3ccccc3)cc2)n(C)n1	?	12%	16µM*	1%	?	-57%
C=CCN(C#N)c1nc(OC)nc(N2CCCC2)n1	54%	-15%	?	-5%	?	-14%
